These results are taken from PubChem BioAssay.

“And” between values parts separate entries of the source, which are not always exact repeats. Equal entries are not always repeated. For some of these results: Results with a measured potency or affinity are listed apart. The source made the active and inactive calls. Cut-off read from the data, not from the text of the source, unless noted: active = parasite load remaining mostly below about 12% (no sharp cut-off); inactive = mostly above about 10%.

Assay [1] is described as follows: blockers of polyQ-driven CASP3 activation – cell-based (AID 1583). As to conditions: polyglutamine-induced caspase-3 activation, cell assay; stronger effect = higher value;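 tested at 10 µM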.
Assay [2] in a line: yeast 75Q aggregation reduction – 75Q-TubU reporter (AID 1593). The conditions noted are these: Yeast 75Q polyglutamine aggregation reporter.
A short description of assay [3]: restoration of touch response, mutant HTT neurons – whole organism, C. elegans mechanosensory neurons, N-terminal huntingtin (AID 1599). The conditions noted are these: C. elegans polyQ-huntingtin mechanosensory neurons, stronger effect = higher value.
Assay [4] is described as follows: blockers of cytochrome c efflux from mitochondria – biochemical, purified mitochondria (AID 1603).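 Note: mouse liver mitochondria challenged with calcium chloride; signal normalized to the plate average as 100%.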 As to conditions: stronger effect = lower value.
Assay [5] in a line: polyglutamine aggregate formation blockers (AID 1604). As to conditions: polyglutamine-induced protein aggregation inhibition assay; stronger effect = higher value; tested at 2.5 µM.
Assay [6] can be described thus: glutamate transport activators, MN-1 cells, MN-1 cell line (AID 1612).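 Note: tested at 1 µM final; 0% = mean of DMSO vehicle wells on each plate; positive means more glutamate uptake than control and negative means less.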 As to conditions: MN-1 motor neuron cells, stronger effect = higher value.
Assay [7] in a line: GFP-Q80 aggregate reduction, neuronal-like cells, cell-based, NGF-treated PC12, GFPQ80 (AID 1614).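 Note: lower means fewer inclusions and 0 means no inclusions at all.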 As to conditions: PC12 NGF-treated GFP-polyQ80 inclusion reduction.
Assay [8] can be described thus: 75Q-TubH aggregate inhibition, S. cerevisiae, yeast (AID 1616). As to conditions: S. cerevisiae 75Q-TubH polyglutamine aggregation suppression; stronger effect = higher value.
Assay [9] can be described thus: P. berghei load reduction in hepatocytes – cell-based, HepG2, luciferase luminescence, HepG2 viability, primary screen (AID 624349).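 Note: 100% = mean of DMSO negative control wells on the same plate.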 As to conditions: P. berghei liver stage in HepG2, luciferase luminescence, concentration not given here; parasite load remaining: stronger effect = lower value; viability: measured here: HepG2 viability without parasites.
Assay [10] can be described thus: EMT-state selective cytotoxicity in co-culture – imaging, PC-3E GFP, TEM4-18 mCherry, primary screen (AID 1345086;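 active = compounds killing one labelled cell type while sparing the other, by normalised counts and ratio limits, not self-fluorescent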;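 for all read-outs here: cells exposed to compound for 72 h before imaging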;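 for red/green cell ratio (normalised): normalised mesenchymal count divided by normalised epithelial count so high means epithelial killing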). The conditions noted are these: PC-3E GFP / TEM4-18 mCherry co-culture, imaging cell counts, at 1 µM; for red/green cell ratio (normalised): actives lie on both sides, counts scaled to control wells, 1 = unselective.
The nature of assay [11]: viability loss with induced miR-34 in A549 – imaging, A549 dox-inducible miR-34, nuclei and caspase counts, primary screen (AID 1347080;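 active = compounds whose cell count with miR-34 switched on is under 0.7 times the count with it off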). As to conditions: A549 miR-34 inducible, Hoechst nuclei count, 48 h.
The mark [12] stands for this setting: measured here: epithelial PC-3E GFP cell survival.
[13] abbreviates: measured here: mesenchymal TEM4-18 mCherry cell survival.
The mark [14] stands for this setting: stronger effect = lower value, cell number ratio, induced over uninduced.
Setting [15] is: measured here: relative caspase fold change +Dox/-Dox.
[16] abbreviates: measured here: total cells with miR-34 induction, stronger effect = lower value.
The mark [17] stands for this setting: measured here: total cells without miR-34 induction.

For `CCCC1O[C@@H]2CC3C4CCC5=CC(=O)C=CC5(C)C4[C@@H](O)CC3(C)[C@]2(C(=O)CO)O1` (stereo not given in full), the inhibition in assay [1] was found to be 18.7%. The score in assay [2] amounted to 1.33. The compound further returned a rescue above control in [3] of -3.37. In addition, the cytochrome c release ratio in assay [4] amounted to 1.5. Also, the inhibition of aggregation in [5] turned out to be 69.2%. Moreover, the glutamate uptake change in [6] is -4.39%. Further, the inclusion score in assay [7] turned out to be 2. For the same compound, the aggregation suppression score in [8] turned out to be 1.53. In addition, in assay [9], the parasite load remaining is 34.5% (inactive) and 13.1% (inactive). The viability in [9] was 88.8%. Besides, the red/green cell ratio (normalised) in assay [10] was 1.29 (inactive). For the same compound, the normalised cell number in assay [10] (setting [12]) came out at 0.99; in assay [10] (setting [13]), 1.27. The fold change is 0.872 (inactive) in assay [11] (setting [14]) and 1.29 in assay [11] (setting [15]). For the same compound, the figures for the cell count in assay [11] (setting [16]) and in assay [11] (setting [17]) were 6800 and 7800, respectively.

With `CN(C)CCCO[C@H]1[C@@H](C(O)CO)OC2OC(C)(C)O[C@@H]21` (stereo not given in full), in assay [1], the inhibition came out at 13.5%. The score in assay [2] came to 1.28. Moreover, the rescue above control in assay [3] was -9.95. For the same compound, in [4], the cytochrome c release ratio amounted to 1.02. For the same compound, the inhibition of aggregation in [5] was found to be 85.9%. For the same compound, in assay [6], the glutamate uptake change is -4%. In addition, the inclusion score in [7] was determined as 2. This compound gave an aggregation suppression score in assay [8] of 1.2. In assay [9], the parasite load remaining is 121% (inactive) and 48% (inactive). In addition, the viability in assay [9] was 87.2% and 101%. The red/green cell ratio (normalised) in assay [10] is 0.97 (inactive). Further, the normalised cell number turned out to be 0.98 in [10] (setting [12]) and 0.95 in assay [10] (setting [13]). In addition, the fold change in assay [11] (setting [14]) is 0.948 (inactive); in [11] (setting [15]), 2.91. For the same compound, the results for the cell count in assay [11] (setting [16]) and in assay [11] (setting [17]) were 12000 and 12700, respectively.

Regarding `CN1C2CC(OC(=O)[C@H](CO)c3ccccc3)C[C@H]1[C@H]1OC21` (stereo not given in full), the inhibition in [1] turned out to be 15.1%. For the same compound, the score in assay [2] worked out at 1.26. Further, the rescue above control in assay [3] turned out to be 6.9. Moreover, in assay [4], the cytochrome c release ratio came out at 1.03. Moreover, in assay [5], the inhibition of aggregation came to 58.7%. For the same compound, the glutamate uptake change in assay [6] is 1.71%. For the same compound, the inclusion score in assay [7] amounted to 2. In addition, the aggregation suppression score in assay [8] is 1.18. The parasite load remaining in [9] is 98.3% (inactive) and 40.5% (inactive). Also, in [9], the viability was 76.7% and 88.6%. Further, the red/green cell ratio (normalised) in assay [10] was 0.76 (inactive). For the same compound, the results for the normalised cell number in assay [10] (setting [12]) and in assay [10] (setting [13]) were 1.11 and 0.84, respectively. The fold change in [11] (setting [14]) is 0.977 (inactive); in assay [11] (setting [15]), 3.37. Moreover, the cell count in [11] (setting [16]) is 11400; in [11] (setting [17]) it was 11600.

Turning to `CCOC(=O)OC(C)OC(=O)C1N2C(=O)C(NC(=O)[C@H](N)c3ccccc3)C2SC1(C)C` (stereo not given in full), the inhibition in assay [1] was 5.61%. In assay [2], this compound came in with a score of 1.5. The same compound gave a rescue above control in assay [3] of -4.3. The cytochrome c release ratio in assay [4] was 0.96. This compound also displayed an inhibition of aggregation in assay [5] of 70.4%. For the same compound, the glutamate uptake change in assay [6] is -13.3%. The same compound showed an inclusion score in assay [7] of 2. In assay [8], the aggregation suppression score was 1.07. Moreover, the parasite load remaining in assay [9] was 43.5% (inactive). Besides, the viability in [9] came out at 104%. For the same compound, in assay [10], the red/green cell ratio (normalised) is 1.19 (inactive). The normalised cell number in assay [10] (setting [12]) is 1.07; in [10] (setting [13]), 1.27. Besides, the fold change in [11] (setting [14]) is 0.906 (inactive); in [11] (setting [15]), 2.54. The cell count in assay [11] (setting [16]) stood at 11600; in assay [11] (setting [17]) it was 12800.

On to `N[C@@H]1[C@@H](O)[C@H](O)[C@@H](CO)O[C@H]1O`, for which, in [1], the inhibition is -15.7%. Further, the score in assay [2] is 0.98. Besides, the rescue above control in assay [3] is 5.73. In addition, the cytochrome c release ratio in assay [4] amounted to 0.85. The compound also gave an inhibition of aggregation in assay [5] of 66.7%. The glutamate uptake change in assay [6] is 9.21%. This compound registered an inclusion score in [7] of 2. The compound also showed an aggregation suppression score in [8] of 1.04. In assay [9], the parasite load remaining is 80.5% (inactive) and 72% (inactive). Moreover, the viability in [9] was 75.2% and 93.7%. The red/green cell ratio (normalised) in [10] is 1.04 (inactive). Besides, the normalised cell number is 1.08 in [10] (setting [12]) and 1.12 in assay [10] (setting [13]). The fold change in assay [11] (setting [14]) was 0.914 (inactive); in [11] (setting [15]), 0.981. In addition, the cell count in assay [11] (setting [16]) was 11500; in assay [11] (setting [17]), 12600.
